KB-3-1 cytotox: kills parental KB-3-1 adenocarcinoma cells. AID 1347075. KB-3-1 viability, CellTiter-Glo ATP luminescence, 72 h. Potency, µM (doses to about 46.1 µM), usual class: cytotoxic. hit rate 1.4% among 400,000; further: on the % scale 0 is the no-effect control and ±100 the full control effect; nearly all actives have a fitted effect of over 60% in size
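Multi-concentration cytotoxicity screen in KB-3-1 cells grown in DMEM lacking phenol red with 10% FBS. After 72 h at 37 °C with compound, ATP-dependent luminescence was recorded.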
TSG101-PTAP inh: blocks PTAP/TSG101 interaction to inhibit HIV-1 budding. Q99816. Fluorescence polarization, FITC-PTAP peptide / Tsg101 binding. Potency, µM (highest dose often 115 µM), without a hit: top-dose activity change, negative = inhibition, usual class: inhibitors. 340,000 tested, under 10 active. AID 493005; active means well fitted inhibition curve with a large enough effect in the main read-out, with a control signal flat, not every such curve was filed as active; inconclusive means small, poorly fitted or top-dose-only effect, or effect the other way, or a change in a side signal; inactive means no such curve, though single readings can be large or run the other way; further: % of control where 0% means no effect
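Tsg101 binding domain (10 uM final) was mixed with compound and a FITC-labeled PTAP peptide (50 nM final) in HEPES pH 7.5 buffer with NaCl, Tween 20, EDTA and TCEP; fluorescence polarization was read after 20 min at r.t.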
RGS4 inhibitor: human RGS4 inhibition; hit rate 0.039% among 390,000; Transcreener GDP fluorescence polarization, RGS4-accelerated GTP hydrolysis; Potency, µM (series often up to 114 µM), for the others: at the highest dose activity change, negative = inhibition, actives largely listed as inhibitors; AID 504845; P49798; further: on the % scale 0 is the no-effect control and ±100 the full control effect; nearly all actives have a fitted effect of over 75% in size
Target sequence (P49798 whole entry, looked up): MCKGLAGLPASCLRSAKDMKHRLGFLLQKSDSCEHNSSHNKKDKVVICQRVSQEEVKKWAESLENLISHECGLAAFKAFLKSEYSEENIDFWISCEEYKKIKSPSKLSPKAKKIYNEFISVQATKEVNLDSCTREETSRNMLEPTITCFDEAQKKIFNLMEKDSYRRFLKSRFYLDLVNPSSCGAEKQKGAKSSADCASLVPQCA
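MLSMR compounds (23 nl, pin-transferred) preincubated 10 min at room temperature with a 500nM (2x) first reagent, then RGS4 at 900nM (2x) plus Transcreener GDP mix added; fluorescence polarization (620/688 nm) read before and after 90 min at 30 °C.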
MCF10A rereplic: inducers of DNA re-replication in MCF 10A breast cells | hit rate 2.9% among 350,000 | AID 624296 | Potency, µM (doses to about 46.1 µM), for inactives: top-dose activity, positive = re-replication, usual class: activators | MCF 10A DNA re-replication, Hoechst nuclear intensity, 48 h; further: % of control where 0% means no effect; nearly all actives have a fitted effect of over 50% in size
SW480 rerep: induces DNA re-replication in SW480 colon adenocarcinoma cells | SW480 DNA re-replication, Hoechst DNA content imaging, 48 h | AID 624297 | Potency, µM (doses to about 46.1 µM), without a hit: at the highest dose re-replication activation, most hits filed as activators | hit rate 1.8% among 340,000; further: % of control where 0% means no effect; nearly all actives have a fitted effect of over 55% in size
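Treated cells incubate 48 hr (37 C, 5% CO2), are stained 40 min with Hoechst, and nuclear fluorescence is enumerated; a rise in nuclei with high DNA signal marks re-replication.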
KB-V1 cytotox: kills drug-selected multidrug resistant KB-V1 cells; KB-V1 MDR cells viability, CellTiter-Glo, 72 h; Potency, µM (titrated, usually from 46.1 µM), actives largely listed as cytotoxic; hit rate 3.4% among 400,000; further: on the % scale 0 is the no-effect control and ±100 the full control effect; nearly all actives have a fitted effect of over 60% in size
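KB-V1 MDR subline cells in DMEM (phenol-red free, 10% FBS) exposed to compounds in qHTS concentration series for 72 h at 37 degrees C. Viability read by CellTiter-Glo luminescence; concentration-effect curves fitted after normalization and correction.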
Active calls of the source: *; i = inactive; ? = inconclusive; . = not tested or not shown; [ ] = remark or other dose. An excerpt weighted towards active compounds, which were near 6.6% of everything screened. Unless noted, the call rests on the fitted dose curve; in most records, active means well fitted curve in the direction sought with a large enough effect; inconclusive means small, poorly fitted or top-dose-only effect, or another doubt; inactive means no such curve, though single readings can be large; an effect the other way counts as inactive or inconclusive. Potency means the concentration at half of the fitted maximal effect.

SMILES	KB-3-1 cytotox	TSG101-PTAP inh	RGS4 inhibitor	MCF10A rereplic	SW480 rerep	KB-V1 cytotox
COc1ccc(/C=C2/C(=O)OCc3cc(OC)c(OC)cc32)cc1	?	0%	-4%	?	4.1µM*	3.7µM*
O=C(Nc1ccccc1N1CCOCC1)C1CCN(S(=O)(=O)c2ccccc2F)CC1	i	-1%	-13%	-2%	-142%	8.2µM*
COc1ccc(N(C(=O)c2ccccc2)S(=O)(=O)c2ccc3c(c2)n(C)c(=O)n3C)cc1	i	.	1%	.	.	i
CCCCNC(=O)c1cc2nc(-c3ccc(OC)cc3)cc(C(F)(F)F)n2n1	i	.	.	.	.	i
CCOc1ccc(C2C(C(=O)Nc3ccccc3OC)=C(C)Nc3c(C(=O)Nc4cccc(C)c4)cnn32)cc1 (centres undefined)	.	.	4%	.	.	.
CC(C)c1nnc(NC(=O)CCS(=O)(=O)c2nc(-c3cccs3)cc(C(F)(F)F)n2)s1	i	-3%	?	3.7µM*	?	i
Cc1ccc(NC(=O)CCN2CCN(C/C=C/c3ccccc3)CC2)cc1	i	-4%	-12%	?	?	i
Cc1ccc(C(=O)CSC2=C(C#N)C(c3ccco3)CC(=O)N2)c(C)c1 (centres undefined)	i	-7%	-39%	25%	-3%	15µM*
CC(=O)c1sc(-c2ccccc2)cc1NS(=O)(=O)c1ccc(C)cc1	i	-1%	-26%	12µM*	?	?
CCCCCCCOc1ccc(CC(=O)NO)cc1	i	.	.	.	.	i
Cc1cccc(C(=O)Nc2nc3c(s2)CCCC3)c1	.	.	14%	.	.	.
Cc1cc(N2CCOCC2)nc2ccc(NC(=S)N3CCN(c4ccccc4)CC3)cc12	?	-4%	-4%[11.4 µM]	211%	?	i
O=C(NCC(=O)N1CC=C(c2ccccc2)CC1)c1ccccc1Br	?	-3%	-10%	8.2µM*	-26%	?
CCN(C(=O)c1cccn(Cc2ccccc2C)c1=O)c1ccccc1	i	.	-15%	.	.	?
CCc1cc2c(NCC3CCCO3)ncnc2s1 (centres undefined)	?	0%	9%	17%	2%	16µM*
O=C1NCC(O)=C1C=NC12CC3CC(CC(C3)C1)C2	i	-3%	0%	15µM*	?	i
O=C(CCCCCn1c(=O)c2sccc2n(CC(=O)Nc2ccccc2F)c1=O)NCc1ccc2c(c1)OCO2	.	.	-22%	.	.	.
CCN(CC)S(=O)(=O)c1ccc(C(=O)NNC(=O)C2COc3ccccc3O2)cc1 (centres undefined)	i	-1%	-7%	-5%	-3%	i
O=C(O)C(=O)/C(=C\c1cccc2ccccc12)c1ccc2ccccc2n1	?	?	-23%	16µM*	?	?
CCOC(=O)N1CCN(C(=O)CSCc2nc(-c3ccccc3C)oc2C)CC1	i	-8%	-2%	6%	-4%	18µM*
CCOc1ccccc1-n1nnc(-c2nc(-c3ccccc3C)no2)c1C	.	.	-14%	.	.	.
Cc1nc2c(=O)n(C)c(=O)n(C)c2nc1Cl	15µM*	-1%	-11%	1.8µM*	?	?
CCCCC(=O)Nc1ccc(C(=O)OCc2cc(=O)n3ccsc3n2)cc1	i	.	-10%	.	.	i
CC[n+]1c(/C=C(\C)Nc2ccccc2)sc2ccccc21	?	2%	?	12%	-7%	21µM*
COc1ccc(Nc2cc(C)c3cc(NC(=O)c4cc(OC)cc(OC)c4)ccc3n2)cc1	8.2µM*	.	16%	.	.	?

Screening results from PubChem BioAssay.
